TSHR agonist = activates the human thyroid stimulating hormone receptor; Potency, µM (highest dose often 57.1 µM), for the others: at the top dose activation, most hits filed as activators; P16473; HEK293-CNG-TSHR cells (CNG channel as cAMP sensor), membrane potential dye, cAMP; 0.48% of 73,000 active; active = well fitted activation curve with a large enough effect in the main read-out, with a control signal flat, not every such curve was filed as active; inconclusive = small, poorly fitted or top-dose-only effect, or a change in a side signal; inactive = no such curve, though single readings can be large or run the other way; % of control where 0% means no effect;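 also: the control signal comes from parental cells without the receptor; potency is read from the fitted curve at half-maximal effect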
Target sequence (P16473 whole entry, looked up): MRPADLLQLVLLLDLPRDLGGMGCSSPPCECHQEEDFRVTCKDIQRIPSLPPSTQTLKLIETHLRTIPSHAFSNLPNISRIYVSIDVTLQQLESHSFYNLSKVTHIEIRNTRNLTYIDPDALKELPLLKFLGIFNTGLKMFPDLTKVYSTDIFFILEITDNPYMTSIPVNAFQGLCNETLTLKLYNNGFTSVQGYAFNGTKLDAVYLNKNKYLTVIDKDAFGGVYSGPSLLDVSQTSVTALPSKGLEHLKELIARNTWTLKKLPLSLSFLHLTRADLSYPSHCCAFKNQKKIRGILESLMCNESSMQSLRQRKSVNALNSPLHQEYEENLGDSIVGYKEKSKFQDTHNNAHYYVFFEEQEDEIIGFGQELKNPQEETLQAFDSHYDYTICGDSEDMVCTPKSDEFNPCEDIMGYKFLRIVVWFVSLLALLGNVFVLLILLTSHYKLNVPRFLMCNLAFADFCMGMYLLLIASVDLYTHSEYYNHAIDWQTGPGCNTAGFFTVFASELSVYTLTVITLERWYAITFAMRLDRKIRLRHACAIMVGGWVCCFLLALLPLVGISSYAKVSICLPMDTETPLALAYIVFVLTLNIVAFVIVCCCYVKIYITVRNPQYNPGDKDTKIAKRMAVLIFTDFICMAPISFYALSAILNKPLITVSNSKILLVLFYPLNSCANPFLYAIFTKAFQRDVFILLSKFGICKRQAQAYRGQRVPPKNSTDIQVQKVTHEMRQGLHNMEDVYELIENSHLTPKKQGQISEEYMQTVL
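cAMP rise detected as CNG-channel membrane depolarization by fluorescent dye (emission 590 nm), 30 min after compound, following 60 min dye loading containing 100 uM RO 20-1724 at room temperature. Cells: TSHR/CNG HEK 293, with parental CNG HEK 293 as control.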
Ub-GFP proteasome = inhibits proteasome, raising ubiquitin-GFP reporter fluorescence | Potency, µM (highest dose often 45.9 µM), inactives show at the highest dose activation (GFP accumulation), actives largely listed as activators | Ubiquitin-GFP reporter cells, proteasome inhibition, GFP fluorescence; response scale: untreated = 0%, 10 µM MG-132 = 100% | 67,000 tested, under 10 active | AID 526; active = well fitted activation curve with a large enough effect, not every such curve was filed as active; inconclusive = small, poorly fitted or top-dose-only effect, or another doubt; inactive = no such curve, though single readings can be large or run the other way; also: potency is read from the fitted curve at half-maximal effect
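U2OS cells expressing ubiquitin(G76V)-GFP, seeded overnight in 0.5% FBS medium, then treated 4 hr at 37 C across 46 uM to 2.9 nM. GFP-positive cells counted by laser cytometry (488 ex/515 em); %activity scaled between basal and 10 uM MG-132.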
GFP derepression = derepresses silenced GFP locus in mouse C127i cells | mouse C127i GFP locus derepression, cytometry, 30 h | Potency, µM (highest dose often 46.1 µM), without a hit: top-dose GFP derepression (activation) | 0.09% of 68,000 active | AID 597; also: % of control where 0% means no effect
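Derepression screen: silenced CMV-GFP reporter in murine C127i cells, 30 h compound incubation at 37 C, washed cells imaged by laser-scanning cytometer to enumerate GFP-expressing objects of 20 to 120 um.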
HEK293 cAMP cs = parental HEK293 cAMP activation (counter-screen). parental HEK293 CNG cAMP sensor, membrane potential fluorescence. Potency, µM (doses to about 57.1 µM), without a hit: at the highest dose activation, usual class: activators. 2.5% of 73,000 active. AID 938; also: potency is read from the fitted curve at half-maximal effect; % of control where 0% means no effect; nearly all actives have a fitted effect of over 55% in size
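Parental HEK 293 cells stably expressing a modified CNG channel (no TSHR) report cAMP rise as membrane depolarization. Membrane potential dye with 100 uM RO 20-1724 was loaded for 60 min at room temperature, then compound added for 30 min; fluorescence read at 590 nm.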
HBB splice mod = modulators of hemoglobin beta chain splicing. 0.06% of 65,000 active. Potency, µM (titrated, usually from 46.1 µM), without a hit: at the highest dose activation, actives largely listed as activators. HBB splicing reporter cell assay, activation; EGFP reporter with mutant IVS2-654 intron; response scale: normalised to 500 nM splice-correcting PNA. AID 925; also: potency is read from the fitted curve at half-maximal effect; 0% is about no effect
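Compounds were applied for 2 days to HeLa EGFP-654 cells, 500/well in Optimem with 2% FCS. The reporter's EGFP is disrupted by mis-splicing of beta-globin intron IVS2-654. Readout: summed well GFP fluorescence from 488 nm laser scanning; reference was 500 nM antisense […] 654 PNA.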
ERK AVP inh = blocks ERK signaling stimulated by vasopressin. HEK293-V1b, vasopressin-stimulated pERK AlphaScreen. Potency, µM (titrated, usually from 57.5 µM), for the others: at the highest dose activity, negative = inhibition, usual class: inhibitors. 0.99% of 72,000 active. AID 995; also: potency is read from the fitted curve at half-maximal effect; % is scaled to controls: 0 for no effect and ±100 for the full control effect; nearly all actives have a fitted effect of over 55% in size
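qHTS, compounds titrated on V1b-expressing HEK293 cells. Preincubation 30 min at 37C, vasopressin 25 nM for 5 min, lysis 10 min, bead incubation 5 hr at room temperature.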
* marks the source's active call; other numbers are inactive results; u = inconclusive; x = no result shown; [ ] = dose if it differs, or a comment. In the library only some 3.8% were active in any assay of this set; here they are far more common. Unless noted, calls follow the shape of the dose curve; as a rule, active = well fitted curve in the direction sought with a large enough effect; inconclusive = small, poorly fitted or top-dose-only effect, or another doubt; inactive = no such curve, though single readings can be large; an effect the other way counts as inactive or inconclusive.

SMILES | TSHR agonist | Ub-GFP proteasome | GFP derepression | HEK293 cAMP cs | HBB splice mod | ERK AVP inh
Cc1ccc(-c2cc(C(=O)N3CCOCC3)c3ccccc3n2)cc1 | 25µM* | -9% | -3% | 6% | -1% | -24%
Cc1ccc(C)c2[nH]c(=O)c(CCNC(=O)c3ccc(S(=O)(=O)N(C)C)cc3)cc12 | -13% | -6% | x | -5% | 0% | x
Cc1nc2cnc(N3CCOCC3)nc2n(CCc2ccccc2)c1=O | u | 2% | -2%[9.22 µM] | 3.2µM* | 1% | u
CCCC[C@H]1C[C@@H]1[C@@H]1N(C(C)=O)[C@H](c2cccc(OC)c2)CC12CC2 | u | x | x | 20µM* | 0% | 0%
FC(F)(F)c1cccc(N2CCN(c3nnnn3-c3ccccc3)CC2)c1 | u | 0% | 9% | 32µM* | 0%[57.5 µM] | -2%
Clc1ccc(-c2nnc3sc(-c4ccc(Br)o4)nn23)cc1 | x | 5% | 6% | 4% | -2% | 1%
O=C(COC(=O)c1ccccc1F)c1ccc(-n2nncc2-c2ccco2)cc1 | u | -4% | -1% | 25µM* | 0%[57.5 µM] | 16%
COC(=O)c1c(C(=O)OC)c2cc(C)ccn2c1Cl | u | -4% | 4% | 20µM* | x | -13%
Nc1ncnc2nc(-c3ccc(C[P+](c4ccccc4)(c4ccccc4)c4ccccc4)cc3)[nH]c12 | -2%[11.4 µM] | -8%[9.17 µM] | -3%[9.22 µM] | -3%[11.4 µM] | 0%[9.22 µM] | -4%[11.5 µM]
COc1ccc2nc3c(cc2c1)Cc1ccccc1-3 | u | x | x | 25µM* | 2% | 32µM*
OC[C@@H]1O[C@@H](n2cnc3c(N[C@H]4CCC[C@@H]4O)ncnc32)[C@H](O)[C@H]1O | 18% | 4% | 1% | 8% | x | 0%
O=C(Nc1ccc(Cl)cc1)N1CCN(c2ccc3nnc(-c4ccc(F)cc4)n3n2)CC1 | u | x | x | 25µM* | x | x
Cc1ccccc1-c1ccc2ncnc(NCCN3CCOCC3)c2c1 | u | -7% | u | u | -1% | 25µM*
CCOC(=O)C1CCN(Cc2ccc(O)c3ncccc23)CC1 | -15% | 0% | u | 10% | x | -1%
NC(N)=NNC(=O)C(=O)O | 1%[11.4 µM] | 0%[9.17 µM] | 6%[9.22 µM] | 8%[11.4 µM] | 5%[9.22 µM] | -5%[11.5 µM]
COc1ccc(N2CCN(c3oc(COc4ccccc4)nc3C#N)CC2)cc1 | u | -3% | -1% | 0.79µM* | x | -1%
CCn1nnc(NC(=O)c2ccccc2Br)n1 | u | 1% | 0% | 32µM* | -2% | -4%
O=c1c2ccccc2nc2n1CCS2 | 8% | -8% | -2% | 4% | -1% | 1%
O=C(CN(C(=O)c1cc2c(s1)CCC2)C1CCCC1)NCc1cccs1 | u | -1% | 0% | 32µM* | 0% | -7%
CCc1nnc(NC(=O)CSc2nnc(-c3ccccc3O)n2-c2ccc(C)cc2C)s1 | u | 0% | -2% | 20µM* | -1% | -13%
COc1ccccc1OCC(=O)Nc1ccc(S(=O)(=O)N2CCCCCC2)cc1 | u | 22%[9.17 µM] | 0% | u | -1%[0.0738 µM] | 25µM*
Fc1ccc(CSc2nnc(-c3cnccn3)n2Cc2ccco2)cc1 | 13% | 2% | 0% | 10% | -2% | u
COCCn1c(=O)c(-c2cccc(C#N)c2)nc2cnc(Oc3ccccc3)nc21 | -3% | 4% | -3%[9.22 µM] | 8%[0.457 µM] | 0% | -21%
O=C(CN1CCN(c2ccccc2F)CC1)Nc1ccccc1F | u | -4% | -2% | u | 6% | 28%
COc1ccc(CC(=O)Nc2cccc(-c3nnc(-c4cccc(C)c4)o3)c2)cc1OC | u | 2% | -6% | u | -1% | 3.2µM*
SMILES | TSHR agonist | Ub-GFP proteasome | GFP derepression | HEK293 cAMP cs | HBB splice mod | ERK AVP inh
COc1ccccc1-c1nc(C#N)c(N2CCN(c3ccccc3)CC2)o1 | u | -6% | 4% | u | 9%[0.369 µM] | -17%
COc1ccc(C(=O)COC(=O)c2ccco2)cc1 | 0% | -5% | -2% | -12% | 0%[57.5 µM] | 2%
O=c1cc(-c2ccc(O)c(O)c2)oc2ccccc12 | x | x | x | x | x | 7.9µM*
Nc1ncnc2c1c(-c1ccc(Oc3ccccc3)cc1)cn2C1CCCC1 | 14% | -2% | -1% | 12% | -2% | 7.9µM*
O=C(O)CC[C@@H](C(=O)O)N1C(=O)[C@@H]2[C@@H]3CC[C@H](C3)[C@@H]2C1=O | 1%[11.4 µM] | 9%[9.17 µM] | 0%[9.22 µM] | 0%[11.4 µM] | 2%[9.22 µM] | 0%[11.5 µM]
C=CCN=C1SC(C)C(=O)N1S(=O)(=O)c1ccccc1 (stereo not given) | 3.2µM* | -2% | -1% | 0% | -3% | -30%
O=C1OC2(c3cc(Br)c(O)c(Br)c3Oc3c2cc(Br)c(O)c3Br)c2c(Cl)c(Cl)c(Cl)c(Cl)c21 | u | x | x | 16µM* | 2% | u
Fc1ccc(-c2nn3c(C4COc5ccccc5O4)nnc3s2)cc1 (stereo not given) | u | 3% | 0% | u | 5%[57.5 µM] | -11%
CC1CCCCN1C(=O)CSc1nc2ccsc2c(=O)n1Cc1ccccn1 (stereo not given) | 21% | -8% | 0% | 16% | 1% | 25µM*
Cc1ccccc1-c1ccc2ncnc(NCc3cccs3)c2c1 | u | 2% | -3%[9.22 µM] | 4µM* | -1% | u
COc1ccccc1-c1nc(C#N)c(N2CCc3ccccc3C2)o1 | u | 3% | 0% | u | 7%[0.369 µM] | 20µM*
O=C1NC(=O)c2cc(Nc3ccccc3)c(Nc3ccccc3)cc21 | x | x | x | x | x | 32µM*
Nc1ncnc2nc(Cl)[nH]c12 | x | x | x | x | x | 3%
O=C(c1cc(C(F)(F)F)cc(C(F)(F)F)c1)N1CCC2(CC1)CN(c1ncccn1)C2 | 1% | 9% | 2%[9.22 µM] | -2% | 2% | -17%
NCCC[C@@H](CC(=O)N[C@@H]1CCCC[C@H]1C(=O)N[C@H](CC(=O)N[C@@H](CCC(=O)O)CC(=O)O)Cc1ccccc1)NC(=O)C[C@H](Cc1ccccc1)NC(=O)[C@@H]1CCCC[C@H]1N | u | x | x | 0.032µM* | 0% | x
CCCn1c(C)nc2c(NCc3ccccc3)nc(C)nc21 | 11% | -7% | x | 54% | -2% | u
CN1CCN(c2ncc3nc(-c4ccccc4)c(=O)n(Cc4ccc(F)cc4)c3n2)CC1 | u | 1% | 0%[9.22 µM] | u | 0% | -21%

Bioassay records deposited in PubChem BioAssay by National Center for Advancing Translational Sciences (NCATS).
